Inconclusive results are not listed. Where a call stands in place of a potency, no number is given. The source made the active and inactive calls. Calls follow the shape of the dose curve; as a rule, active = well fitted inhibition curve with a large enough effect; inconclusive = small, poorly fitted or top-dose-only effect; inactive = flat fitted curve, though single readings scatter.
Each molecule was assayed on ATS189 (assay: qHTS profiling for inhibitors of Plasmodium falciparum proliferation (AID 504749; also: nearly all actives have a fitted effect of over 60% in size)). Conditions: P. falciparum in erythrocytes, SYBR Green DNA, 72 h; series mostly up to 28.7 µM.
Outline: (§1)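 Infected RBCs, 0.3% parasitemia/2.5% Hct final; cpd 72 h, 37 C, 5% CO2; lysis buffer with saponin/triton/SYBR Green I, o/n RT dark; FI 485/535; norm. to artemisinin (0.29 uM) and DMSO.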
Potency is read from the fitted curve at half-maximal effect.

Row | SMILES | Potency
1 | CCOC(=O)Cc1ccc(-c2ccccc2)cc1 | inactive
2 | CNC(=O)[C@H](Cc1c[nH]c2ccccc12)NC(=O)[C@@H](CC(=O)NO)CC(C)C | inactive
3 | O=c1n(CC2CO2)c(=O)n(CC2CO2)c(=O)n1CC1CO1 (stereo unspecified) | inactive
4 | C[C@H](CCC(=O)O)[C@H]1CC[C@H]2[C@@H]3CC[C@@H]4C[C@H](O)CC[C@]4(C)[C@H]3C[C@H](O)[C@]12C | inactive
5 | CNC(=O)c1c(I)c(C(=O)NCC(=O)Nc2c(I)c(C(=O)O)c(I)c(C(=O)NCCO)c2I)c(I)c(N(C)C(C)=O)c1I | inactive
6 | S=C1SCN(Cc2ccccc2)CN1Cc1ccccc1 | inactive
7 | Nc1ccc(N=Nc2ccccc2)c(N)n1 | inactive
8 | OC/C=C/c1ccccc1 | inactive
9 | CN(C)CCC=C1c2ccccc2C(C)(C)c2ccccc21 | inactive
10 | O=C1c2ccccc2C(=O)C1c1ccc(Cl)cc1 | inactive
11 | CC(=O)Oc1cccc2c1C(=O)c1c(OC(C)=O)cc(C(=O)O)cc1C2=O | inactive
12 | CC[C@H]1OC(=O)[C@H](C)[C@@H](O[C@H]2C[C@@](C)(OC)[C@@H](O)[C@H](C)O2)C(C)[C@@H](O[C@@H]2O[C@H](C)C[C@H](N(C)C)[C@@H]2O)[C@](C)(OC)C[C@@H](C)C(=O)[C@H](C)[C@@H](O)[C@]1(C)O (stereo partly specified) | inactive
13 | CCCCCCCCCCCCCCCCCC[N+](C)(C)CCC[Si](OC)(OC)OC | inactive
14 | CCN(CC)CCC(=O)N1c2ccccc2Sc2ccc(Cl)cc21 | inactive
15 | CC(=O)Nc1ccc(NC(=S)NC(=O)c2ccc(C(C)(C)C)cc2)cc1 | inactive
16 | CC(=O)Nc1c(I)c(C(=O)O)c(I)c(N(C)C(C)=O)c1I | inactive
17 | c1ccc2c(c1)Sc1ccccc1N2CCN1CCCC1 | 8.91 µM (active)
18 | NC(N)=NCC1COc2ccccc2O1 (stereo unspecified) | inactive
19 | CC[C@H]1OC(=O)[C@H](C)[C@@H](O[C@H]2C[C@@](C)(OC)[C@@H](O)[C@H](C)O2)[C@H](C)[C@@H](O[C@@H]2O[C@H](C)C[C@H](N(C)C)[C@H]2O)[C@](C)(O)C[C@@H](C)CN(C)[C@H](C)[C@@H](O)[C@]1(C)O | 12.6 µM (active)
20 | O=C1c2ccccc2CN2C(=O)c3ccccc3CN12 | inactive
21 | O=C(Nc1ccc(O)cc1)c1ccccc1O | inactive
22 | C#C[C@]1(O)CC[C@@H]2[C@H]3CCC4=CC(=O)CC[C@H]4[C@H]3C(=C)C[C@@]21CC | inactive
23 | COc1ccc2nc(NC(=O)Nc3ccccc3)sc2c1 | inactive
24 | O=C(OCc1ccccc1)c1cccnc1 | inactive

These molecules were tested on ATS95 in the same assay as above. Conditions: P. falciparum in erythrocytes, SYBR Green DNA, 72 h; series mostly up to 28.7 µM.
Outline: as §1

Row | SMILES | Potency
25 | Cc1cc(-c2ccc(N=Nc3c(S(=O)(=O)O)cc4cc(S(=O)(=O)O)cc(N)c4c3O)c(C)c2)ccc1N=Nc1c(S(=O)(=O)O)cc2cc(S(=O)(=O)O)cc(N)c2c1O | inactive
26 | CCOC(=O)Cc1ccc(-c2ccccc2)cc1 | inactive
27 | C[C@H](CCC(=O)O)[C@H]1CC[C@H]2[C@@H]3CC[C@@H]4C[C@H](O)CC[C@]4(C)[C@H]3C[C@H](O)[C@]12C | inactive
28 | CNC(=O)c1c(I)c(C(=O)NCC(=O)Nc2c(I)c(C(=O)O)c(I)c(C(=O)NCCO)c2I)c(I)c(N(C)C(C)=O)c1I | inactive
29 | S=C1SCN(Cc2ccccc2)CN1Cc1ccccc1 | inactive
30 | Nc1ccc(N=Nc2ccccc2)c(N)n1 | inactive
31 | O=P(O)(O)OP(=O)(O)O | inactive
32 | OC/C=C/c1ccccc1 | inactive
33 | O=C1c2ccccc2C(=O)C1c1ccc(Cl)cc1 | inactive
34 | CC(=O)Oc1cccc2c1C(=O)c1c(OC(C)=O)cc(C(=O)O)cc1C2=O | inactive
35 | CC[C@H]1OC(=O)[C@H](C)[C@@H](O[C@H]2C[C@@](C)(OC)[C@@H](O)[C@H](C)O2)C(C)[C@@H](O[C@@H]2O[C@H](C)C[C@H](N(C)C)[C@@H]2O)[C@](C)(OC)C[C@@H](C)C(=O)[C@H](C)[C@@H](O)[C@]1(C)O (stereo partly specified) | inactive
36 | CCCCCCCCCCCCCCCCCC[N+](C)(C)CCC[Si](OC)(OC)OC | inactive
37 | CC(=O)Nc1c(I)c(C(=O)O)c(I)c(N(C)C(C)=O)c1I | inactive
38 | c1ccc2c(c1)Sc1ccccc1N2CCN1CCCC1 | 8.91 µM (active)
39 | NC(N)=NCC1COc2ccccc2O1 (stereo unspecified) | inactive
40 | CC[C@H]1OC(=O)[C@H](C)[C@@H](O[C@H]2C[C@@](C)(OC)[C@@H](O)[C@H](C)O2)[C@H](C)[C@@H](O[C@@H]2O[C@H](C)C[C@H](N(C)C)[C@H]2O)[C@](C)(O)C[C@@H](C)CN(C)[C@H](C)[C@@H](O)[C@]1(C)O | 7.94 µM (active)
41 | CCCCCCCCCCCCCCCCOCCOCCOCCOCCOCCOCCOCCOCCOCCOCCOCCOCCOCCOCCOCCOCCOCCOCCOCCOCCO | 11.2 µM (active)
42 | O=C1c2ccccc2CN2C(=O)c3ccccc3CN12 | inactive
43 | O=C(Nc1ccc(O)cc1)c1ccccc1O | inactive
44 | C#C[C@]1(O)CC[C@@H]2[C@H]3CCC4=CC(=O)CC[C@H]4[C@H]3C(=C)C[C@@]21CC | inactive
45 | COc1ccc2nc(NC(=O)Nc3ccccc3)sc2c1 | inactive
46 | O=C(OCc1ccccc1)c1cccnc1 | inactive

Reference: PubChem BioAssay (NCATS)
